Test results reported in PubChem BioAssay (NCI).
This is part of a sample that, as a whole, favours compounds with a hit. Of some 79,000 tested, about 15% had one in any assay. Unmarked numbers belong to inactive results. Active and inactive are the calls of the source. Cut-off read from the data, not from the text of the source: active = growth inhibition above about 70%; inactive = the rest.

Test: NCI Yeast Anticancer Drug Screen. Data for the wt1 strain (AID 149);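 note: 0% = growth of vehicle-treated wt1 cultures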
Details: S. cerevisiae wt1 strain (SPY 50644) growth inhibition, stronger effect = higher value
Description: Growth inhibition of yeast strains with defined genetic alterations is measured as a screen for potential anti-cancer activity. Selected strains with alterations in DNA damage repair or cell cycle control were exposed to compounds and growth inhibition was measured relative to vehicle treated controls. The strain used in this assay is wt1

SMILES	growth inhibition (at 1.2 µM)	growth inhibition (at 3.7 µM)	growth inhibition (at 11.0 µM)	growth inhibition (at 33.0 µM)	growth inhibition (at 100.0 µM)
Cc1cc(CO)c(O)c(CNCc2cc(C)cc(CO)c2O)c1	24%	15%	25%	38%	98% (active)
CSC(=S)N/N=C(\C)c1cccc(C)n1	-4%	-7%	-4%	19%	99% (active)
Cc1cc(S(=O)(=O)/N=C(/NN)NNc2cccc(C(F)(F)F)n2)c(S)cc1Cl	0%	-2%	-2%	-7%	10%
COc1cc(C2c3cc4c(cc3OC(NNc3ccccc3)C2C)OCO4)cc(OC)c1OC (stereo not given)	16%	9%	19%	74% (active)	94% (active)
COC(=O)c1ccc([N+](=O)[O-])c(O)c1	-12%	-10%	3%	28%	98% (active)
CCCCCCCC1(N=[N+]=[N-])C(=O)c2ccccc2N(C)C1=O (stereo not given)	7%	7%	7%	59%	73% (active)
CCCCCCCCCCC1CCC(=O)O1 (stereo not given)	-2%	-2%	-2%	3%	98% (active)
O=[N+]([O-])C(=C(Sc1ccccc1)Sc1ccccc1)C(Cl)=C(Cl)Cl	3%	13%	25%	36%	41%
